Laboratory results published in PubChem BioAssay AID1159580 (chemical genetic matrix, 2015).
Hit rate of the full screen: of about 5,500 compounds, about 2,000 (36%) were called active. About 18% were inconclusive and are not listed. Rule as the data show it: active = normalized growth mostly below about 0.91 (no sharp cut-off); inconclusive = no clear call, values can overlap the other calls; inactive = mostly above about 0.92. Some of the results follow.

Experiment: chemical genetic growth profiling, strain panel (AID 1159580);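 also: tested at 20 µM; growth read once vehicle control cultures reached saturation at 30 °C; 1 = growth at the plate median or of vehicle wells; lower values mean less growth of the strain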
Conditions: growth OD
[1] = S. cerevisiae deletion strains, locus YDL101C, strain DUN1, active compounds read low
[2] = S. cerevisiae deletion strains, locus YHR030C, strain SLT2, active compounds read low

Measured: normalized growth

N#Cc1sccc1Br
inactive: S. cerevisiae deletion strains, locus YAL013W, strain DEP1, active compounds read low 0.995 | S. cerevisiae deletion strains, locus YBR229C, strain ROT2, active compounds read low 0.982 | S. cerevisiae deletion strains, locus YCL061C, strain MRC1, active compounds read low 1.02 | [1] 0.967 | S. cerevisiae deletion strains, locus YDL134C, strain PPH21, active compounds read low 0.993 | S. cerevisiae deletion strains, locus YDR150W, strain NUM1, active compounds read low 1.06 | S. cerevisiae deletion strains, locus YEL061C, strain CIN8, active compounds read low 1 | S. cerevisiae deletion strains, locus YGR078C, strain PAC10, active compounds read low 0.999 | [2] 0.961 | S. cerevisiae deletion strains, locus YHR087W, strain rtc3, active compounds read low 0.986 | S. cerevisiae deletion strains, locus YJR043C, strain POL32, active compounds read low 1.01 | S. cerevisiae deletion strains, locus YJR075W, strain HOC1, active compounds read low 1.03 | S. cerevisiae deletion strains, locus YLR039C, strain RIC1, active compounds read low 1 | S. cerevisiae deletion strains, locus YLR058C, strain SHM2 (second series), active compounds read low 0.991 | S. cerevisiae deletion strains, locus YLR085C, strain ARP6, active compounds read low 1.1 | S. cerevisiae deletion strains, locus YLR262C, strain YPT6, active compounds read low 1 | S. cerevisiae deletion strains, locus YML094W, strain GIM5, active compounds read low 0.982 | S. cerevisiae deletion strains, locus YMR219W, strain ESC1, active compounds read low 0.991 | S. cerevisiae deletion strains, locus YMR263W, strain SAP30, active compounds read low 1.04 | S. cerevisiae deletion strains, locus YNL153C, strain GIM3, active compounds read low 1.02 | S. cerevisiae deletion strains, locus YNL298W, strain CLA4 (second series), active compounds read low 1.04 | S. cerevisiae deletion strains, locus YNL322C, strain KRE1, active compounds read low 0.997 | S. cerevisiae deletion strains, locus YNR030W, strain Alg12, active compounds read low 1 | S. cerevisiae deletion strains, locus YPL055C, strain LGE1, active compounds read low 1.02 | S. cerevisiae deletion strains, locus YPR135W, strain CTF4, active compounds read low 1.04 | S. cerevisiae strains, strain wild type, active compounds read low 0.99
active: S. cerevisiae deletion strains, locus YPL241C, strain CIN2, active compounds read low 1.32 [resistant]

O=C(c1cc2c(s1)-c1ccccc1CC2)N1CCN(Cc2ccccc2)CC1
inactive: S. cerevisiae deletion strains, locus YAR019C, strain CDC15, active compounds read low 1 | S. cerevisiae deletion strains, locus YBL105C, strain PKC1, active compounds read low 1 | S. cerevisiae deletion strains, locus YBR135W, strain CKS1, active compounds read low 0.996 | S. cerevisiae deletion strains, locus YBR136W, strain MEC1, active compounds read low 0.999 | S. cerevisiae deletion strains, locus YBR160W, strain CDC28, active compounds read low 0.998 | S. cerevisiae deletion strains, locus YDL017W, strain CDC7, active compounds read low 1 | S. cerevisiae deletion strains, locus YDL028C, strain MPS1, active compounds read low 0.999 | [1] 0.999 | S. cerevisiae deletion strains, locus YDL108W, strain KIN28, active compounds read low 0.998 | S. cerevisiae deletion strains, locus YDL132W, strain cdc53, active compounds read low 0.993 | S. cerevisiae deletion strains, locus YDL214C, strain PRR2, active compounds read low 0.965 | S. cerevisiae deletion strains, locus YDR052C, strain DBF4, active compounds read low 1 | S. cerevisiae deletion strains, locus YDR054C, strain cdc34, active compounds read low 0.99 | S. cerevisiae deletion strains, locus YDR226W, strain ADK1, active compounds read low 1 | S. cerevisiae deletion strains, locus YDR477W, strain SNF1, active compounds read low 0.982 | S. cerevisiae deletion strains, locus YER123W, strain YCK3, active compounds read low 0.929 | S. cerevisiae deletion strains, locus YER133W, strain GLC7, active compounds read low 0.985 | S. cerevisiae deletion strains, locus YFL009W, strain cdc4, active compounds read low 1.01 | S. cerevisiae deletion strains, locus YFL029C, strain CAK1, active compounds read low 1 | S. cerevisiae deletion strains, locus YFR003C, strain YPI1, active compounds read low 0.998 | S. cerevisiae deletion strains, locus YFR019W, strain FAB1, active compounds read low 0.941 | S. cerevisiae deletion strains, locus YFR028C, strain CDC14, active compounds read low 0.996 | S. cerevisiae deletion strains, locus YGR040W, strain KSS1, active compounds read low 0.962 | S. cerevisiae deletion strains, locus YGR052W, strain FMP48, active compounds read low 1.1 | S. cerevisiae deletion strains, locus YGR092W, strain DBF2, active compounds read low 0.988 | [2] 1 | S. cerevisiae deletion strains, locus YHR079C, strain IRE1, active compounds read low 0.971 | S. cerevisiae deletion strains, locus YHR082C, strain KSP1, active compounds read low 1.04 | S. cerevisiae deletion strains, locus YHR205W, strain SCH9, active compounds read low 0.94 | S. cerevisiae deletion strains, locus YIL147C, strain SLN1, active compounds read low 1 | S. cerevisiae deletion strains, locus YJL095W, strain BCK1, active compounds read low 0.974 | S. cerevisiae deletion strains, locus YJL128C, strain PBS2, active compounds read low 0.974 | S. cerevisiae deletion strains, locus YJL157C, strain FAR1, active compounds read low 0.976 | S. cerevisiae deletion strains, locus YJR016C, strain ILV3, active compounds read low 0.988 | S. cerevisiae deletion strains, locus YJR066W, strain TOR1 (second series), active compounds read low 0.958 | S. cerevisiae deletion strains, locus YJR066W, strain TOR1, active compounds read low 1.07 | S. cerevisiae deletion strains, locus YKL048C, strain ELM1, active compounds read low 0.984 | S. cerevisiae deletion strains, locus YKL067W, strain YNK1, active compounds read low 0.955 | S. cerevisiae deletion strains, locus YKL101W, strain HSL1, active compounds read low 0.984 | S. cerevisiae deletion strains, locus YKL193C, strain SDS22, active compounds read low 1 | S. cerevisiae deletion strains, locus YKL203C, strain TOR2, active compounds read low 1.01 | S. cerevisiae deletion strains, locus YLR113W, strain HOG1, active compounds read low 0.96 | S. cerevisiae deletion strains, locus YLR133W, strain CKI1, active compounds read low 0.971 | S. cerevisiae deletion strains, locus YLR403W, strain SFP1, active compounds read low 0.966 | S. cerevisiae deletion strains, locus YML070W, strain DAK1, active compounds read low 0.953 | S. cerevisiae deletion strains, locus YMR001C, strain CDC5, active compounds read low 1 | S. cerevisiae deletion strains, locus YMR205C, strain PFK2 (second series), active compounds read low 0.981 | S. cerevisiae deletion strains, locus YMR277W, strain FCP1, active compounds read low 1.01 | S. cerevisiae deletion strains, locus YNL006W, strain LST8, active compounds read low 1.02 | S. cerevisiae deletion strains, locus YNL020C, strain ARK1, active compounds read low 0.982 | S. cerevisiae deletion strains, locus YNL161W, strain CBK1, active compounds read low 1 | S. cerevisiae deletion strains, locus YNL183C, strain NPR1, active compounds read low 0.984 | S. cerevisiae deletion strains, locus YNL207W, strain RIO2, active compounds read low 1 | S. cerevisiae deletion strains, locus YNL222W, strain SSU72, active compounds read low 1.01 | S. cerevisiae deletion strains, locus YNL307C, strain MCK1 (second series), active compounds read low 0.963 | S. cerevisiae deletion strains, locus YOL078W, strain AVO1, active compounds read low 1.01 | S. cerevisiae deletion strains, locus YOL136C, strain PFK27, active compounds read low 0.964 | S. cerevisiae deletion strains, locus YOR061W, strain CKA2, active compounds read low 1 | S. cerevisiae deletion strains, locus YOR119C, strain RIO1, active compounds read low 1.1 | S. cerevisiae deletion strains, locus YOR231W, strain MKK1, active compounds read low 0.981 | S. cerevisiae deletion strains, locus YOR329C, strain SCD5, active compounds read low 1.01 | S. cerevisiae deletion strains, locus YPL031C, strain PHO85, active compounds read low 0.981 | S. cerevisiae deletion strains, locus YPL153C, strain RAD53, active compounds read low 0.975 | S. cerevisiae deletion strains, locus YPL204W, strain HRR25, active compounds read low 0.951 | S. cerevisiae deletion strains, locus YPL209C, strain IPL1, active compounds read low 1.01 | S. cerevisiae deletion strains, locus YPL256C, strain CLN2, active compounds read low 0.958 | S. cerevisiae deletion strains, locus YPR025C, strain CCL1, active compounds read low 1 | S. cerevisiae deletion strains, locus YPR106W, strain ISR1, active compounds read low 0.996 | S. cerevisiae deletion strains, locus YPR111W, strain DBF20, active compounds read low 0.977 | S. cerevisiae deletion strains, strain NNK1, active compounds read low 0.998 | S. cerevisiae deletion strains, strain TSCII, active compounds read low 1
